LRH-1 inv ag – suppresses constitutive activity of human LRH-1. HEK293T StAR-luciferase reporter, LRH-1 transfected, 24 h. inhibition, % at 3.6 µM. 360,000 compounds, 0.13% hits. AID 602396;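 active means inhibition above the mean inhibition of all tested compounds plus 3 SD, cut at about 73% in these data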;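 further: 0% = DMSO wells and 100% = reporter-only cells lacking LRH-1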
SRC1 inh – inhibitors of human steroid receptor coactivator 1 (SRC1); AID 588354; inhibition, % at 3.6 µM; HEK293 GAL4-SRC1 luciferase reporter, luminescence; Q15788; 360,000 compounds, 0.12% hits;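 active means inhibition above the campaign mean plus 3 SD, with each screening campaign given its own cutoff, cut at about 60% in these data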;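 further: 0% = DMSO treated cells and 100% = gossypol at 36 µM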
SRC3 inh – inhibits human SRC3 coactivator; AID 588352; inhibition, % at 3.6 µM; 360,000 compounds, 0.17% hits; HEK293 GAL4-SRC3 luciferase reporter, luminescence; Q9Y6Q9;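 active means inhibition above a per-campaign cutoff, the mean of all compounds plus 3 SD, cut at about 60% in these data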;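 further: 0% = DMSO-treated cells and 100% = gossypol-treated cells at 36 µM; higher means less SRC3-driven luciferase light from the GAL4 reporter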
NCOA2 inhibitor – inhibits human steroid receptor coactivator 2. HEK293 GAL4-SRC2 luciferase reporter, luminescence. inhibition, % at 9 µM. 370,000 compounds, 0.17% hits;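 active means inhibition above the mean inhibition of all tested compounds plus 3 SD, set per campaign, cut at about 52% in these data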;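 further: 0% = DMSO treated cells and 100% = cells given Gossypol at 36 µM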
NR2F2 inh – blocks human COUP-TFII nuclear receptor | P24468 | HEK293T NGFI-A luciferase reporter, luminescence | inhibition, % at 8.6 µM | 370,000 compounds, 0.7% hits | AID 686940;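 active means inhibition above a per-plate cutoff, mean inhibition of test wells between control levels plus 3 SD, cut at about 38% in these data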;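 further: cells cotransfected with COUP-TFII expression vector driving the NGFI-A reporter; 0% = median of COUP-TF2 test wells and 100% = reporter-only cells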
Target sequence (P24468 whole entry, looked up): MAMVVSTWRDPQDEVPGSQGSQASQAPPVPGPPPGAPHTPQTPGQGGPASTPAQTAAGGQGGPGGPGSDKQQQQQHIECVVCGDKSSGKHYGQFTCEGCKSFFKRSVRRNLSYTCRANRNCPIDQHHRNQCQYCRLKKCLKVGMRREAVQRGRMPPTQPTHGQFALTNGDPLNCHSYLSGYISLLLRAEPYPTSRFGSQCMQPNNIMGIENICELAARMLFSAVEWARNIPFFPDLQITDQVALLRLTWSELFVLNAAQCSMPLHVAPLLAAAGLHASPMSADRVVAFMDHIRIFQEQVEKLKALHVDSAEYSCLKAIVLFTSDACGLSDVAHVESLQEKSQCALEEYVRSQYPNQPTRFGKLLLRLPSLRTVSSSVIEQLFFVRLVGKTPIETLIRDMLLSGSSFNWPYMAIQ
Gli-Sufu antag – antagonists of Gli-Sufu signaling; AID 588413; inhibition, % at 5 µM; Sufu-KO-LIGHT fibroblasts, Gli luciferase reporter luminescence; 340,000 compounds, 0.74% hits;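 active means inhibition above about 55%, limit read from the data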;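 further: 0% = DMSO-treated cells and 100% = wells with medium but no cells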
Gli-Sufu confirm – Gli-SUFU antagonism confirmation, single concentration | 2,500 compounds, 40% hits | Sufu-KO-LIGHT cells, Gli luciferase reporter, luminescence | shares compounds with Gli-Sufu antag | AID 602428 | inhibition, % at 5 µM;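 active means mean inhibition at 5 µM reaching about 45%, limit read from the data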;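 further: plate controls were DMSO-treated cells for no effect and wells lacking cells for full effect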
Gli cytotox – counter-screen for Gli-SUFU antagonists: cytotoxicity. shares compounds with Gli-Sufu antag. Sufu-KO-LIGHT cells cytotoxicity, ATP luminescence. cytotoxicity, % at 5 µM. 2,500 compounds, 32% hits;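 active means mean cytotoxicity at 5 µM above about 25%, limit read from the data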;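 further: cells exposed to compound overnight for roughly 16 to 18 hours; plate controls were DMSO wells with cells for no effect and medium without cells for full effect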
Wnt3a counter – inhibits Wnt3a reporter, counter-screen for Gli-SUFU antagonists; AID 651995; shares compounds with Gli-Sufu antag; Wnt-LIGHT cells, Wnt3a-driven luciferase reporter, luminescence; inhibition, % at 6.25 µM; 2,500 compounds, 20% hits;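 active means mean inhibition above about 25%, limit read from the data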
Gal4-VP16 ctr – counter-screen for COUP-TFII antagonists: inhibitors of VP16. shares compounds with NR2F2 inh. HEK293 Gal4-VP16 luciferase reporter, luminescence. inhibition, % at 8.5 µM. 2,500 compounds, 25% hits. AID 687007; in the data active means inhibition above about 13%
COUP-TFII conf – confirmation of human COUP-TFII (NR2F2) inhibitors; shares compounds with NR2F2 inh; HEK293 NGFI-A luciferase reporter, luminescence; inhibition, % at 8.5 µM; 2,500 compounds, 45% hits;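 active means mean inhibition over three repeats above a set limit taken from the earlier primary screen, cut at about 38% in these data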;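 further: 100% = cells given the luciferase reporter alone without the COUP-TF2 vector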
Numbers without * were called inactive; · = no result given. Most compounds without a hit are left out; they make up all but 1.3% or so of the library.

SMILES	LRH-1 inv ag	SRC1 inh	SRC3 inh	NCOA2 inhibitor	NR2F2 inh	Gli-Sufu antag	Gli-Sufu confirm	Gli cytotox	Wnt3a counter	Gal4-VP16 ctr	COUP-TFII conf
CCCCOC(=O)c1[nH]c2c(c1C)C(=O)CC(c1cc(OC)c(OC)c(OC)c1)C2 (stereo not drawn)	28	31	41	3	71*	52	60*	24	12	12	63*
CCNc1nc2c(c(=O)n(C)c(=O)n2C)n1Cc1ccc(Cl)cc1	29	25	15	26	53*	71*	61*	31*	40*	6	36
COc1ccc(CNc2cc(C)nc3ncnn23)c(OC)c1	32	22	4	16	65*	52	46*	14	25	-5	35
CC(=O)c1cccc(NS(=O)(=O)c2ccc(-c3cnc(C4CC4)o3)cc2)c1	37	16	28	15	44*	55	49*	17	-8	3	47*
O=C([O-])c1cc(-c2ccccc2)cc(-c2ccccc2)[n+]1CCc1ccc(Cl)cc1	7	-6	18	-14	-10	78*	67*	36*	-23	·	·
Cc1ccc(-c2csc(NCCc3nc4cc(Cl)c(Cl)cc4n3CCCO)n2)cc1	-13	-20	-8	6	1	57*	25	35*	-59	·	·
Cc1nc2nc(-c3cccs3)cn2nc1C	-46	-53	-18	-79	-53	53	-64	12	-27	·	·
O=C(C1CCC1)N1CCN(c2ccnc3cc(Cl)ccc23)CC1	-7	18	33	22	32	25	·	·	·	·	·
COc1ccc(C2=Nn3c([n+](C)c4ccccc43)SC2)cc1	67	37	54	-31	73*	81*	86*	17	40*	10	65*
O=[N+]([O-])c1ccc(-c2ccc(S(=O)(=O)NCCN3CCCC3)cc2)cc1	4	13	-12	40	18	54	29	10	-29	·	·
Cc1nc2ccccn2c1C(=O)NC1CCCc2ccccc21 (stereo not drawn)	27	19	19	18	42*	56*	32	4	11	4	37
CCCCN1/C(=C/c2cccc[n+]2C)Sc2cc(NC(C)=O)ccc21	-9	-12	-21	4	-6	10	·	·	·	·	·
CCc1c(-c2cccc(OC)c2)ncn1CCc1ccccc1OC	·	·	·	6	-10	·	·	·	·	·	·
CCn1c(SCC(=O)N2CCN(c3ccccc3)CC2)nnc1-c1c[nH]c2ccccc12	7	16	12	20	46*	6	·	·	·	8	37
COc1ccc(CC2(CO)CCN(CC3=Cc4cc(Cl)ccc4OC3)CC2)cc1	20	-12	11	18	64*	57*	60*	14	-28	-8	45*
COc1ccccc1C(=O)NC(=S)/C=C1/N(C)c2ccccc2C1(C)C	8	14	24	8	6	78*	34	26*	-9	·	·
Cc1cc(=O)[nH]c(SCC(=O)/C=C2\N(C)c3ccccc3C2(C)C)n1	3	1	17	27	42*	68*	61*	25	27*	6	9
COc1ccc(CCN(C)C(=O)Cc2ccc(-c3ccccc3)cc2)cc1OC	30	3	14	16	48*	60*	15	6	-44	4	37
Cc1ccc2nc(-c3ccc(O)c(O)c3)cn2c1	-125	-114	-123	-64	-39	-2	·	·	·	·	·
COc1ccc(C(C)(C)C)cc1N1C(=O)[C@@H]2CSCCS(=O)(=O)N2C1=O	·	·	·	3	4	·	·	·	·	·	·
Nc1ccc(S(=O)(=O)N2CCc3ccccc32)cc1	-7	-10	2	20	12	-10	·	·	·	·	·
Cc1ccc(S(=O)(=O)N2CCN(c3ncnc4sccc34)CC2)cc1	20	8	15	22	50*	63*	58*	34*	22	6	37
Cc1ccc(S(=O)(=O)CC2CSc3nc4ccccc4n32)cc1 (stereo not drawn)	48	26	25	16	67*	72*	70*	18	47*	9	64*
CC(C)(C)c1ccc(C2CC2C(=O)N/N=C\c2ccc[nH]2)cc1 (stereo not drawn)	89*	23	71*	-14	42*	88*	92*	3	43*	0	64*
Cc1ccccc1NC(=S)N1CCN(Cc2ccc3c(c2)OCO3)CC1	17	-1	6	-27	3	-3	·	·	·	·	·
SMILES	LRH-1 inv ag	SRC1 inh	SRC3 inh	NCOA2 inhibitor	NR2F2 inh	Gli-Sufu antag	Gli-Sufu confirm	Gli cytotox	Wnt3a counter	Gal4-VP16 ctr	COUP-TFII conf
C[n+]1c2n(c3ccccc31)N=C(c1ccc(Cl)cc1)CS2	34	25	30	17	54*	61*	66*	37*	-9	6	36
CC(C)(C)c1ccc(OCCCN2CCC(C(O)(c3ccccc3)c3ccccc3)CC2)cc1	·	·	·	-34	2	·	·	·	·	·	·
C[C@@H]1CN([C@@H](C)CO)C(=O)CCCn2nncc2CO[C@H]1CN(C)C(=O)Nc1ccc(N2CCN(C)CC2)cc1	·	·	·	15	8	·	·	·	·	·	·
O=C(NNC(=O)c1cccc(Cl)c1)NNC(=O)c1cccc(Cl)c1	-18	-3	-10	14	-3	53	12	-12	-12	·	·
Cc1[nH]cnc1C(=O)N/N=C/c1ccc([N+](=O)[O-])s1	15	-24	-55	-8	-17	16	·	·	·	·	·
CC1CCCCC1NC(=O)CSc1nnc(C(F)(F)F)n1C (stereo not drawn)	-13	2	-5	-3	-4	·	·	·	·	·	·
Cc1ccccc1S(=O)(=O)N(C)C[C@H]1OCc2cnnn2CCCC(=O)N([C@H](C)CO)C[C@@H]1C	·	·	·	10	5	·	·	·	·	·	·
COCCOc1nc2c(c(=O)n(C)c(=O)n2C)n1Cc1cccc(OC)c1	11	9	29	19	18	52	44	21	23	·	·
COc1cc(NC(=O)CSc2nc(C)cc(C)n2)cc(OC)c1OC	-4	-8	10	-4	3	52	10	3	-9	·	·
COCCSc1nc2c(c(=O)[nH]c(=O)n2C)n1CCCc1ccccc1	3	3	8	-4	-32	52	9	3	-32	·	·

Assay outcomes: PubChem, several laboratories
